Laboratory results from PMC13494018.

B1: design_619_5728adc2-0aea-404f-92dd-a4575c53f550_175_dldesign_0_cycle1_af2pred (protein)
chain: AAAQQQAIGNAAIRTADIAMATAKKLIKEDPAKGKEVAEQAVGILEGAAKAAPSTAATLLAEAKKVKEETEKAIKEA
B2: design_619_5728adc2-0aea-404f-92dd-a4575c53f550_132_dldesign_0_cycle1_af2pred (protein)
chain: AEAAAALAAAMRAATDAAVAEAATGTGEGIAKALHVANLARAAAEANPETAAEHRAYAERALAAAKAAQAAAIAAA
B3: design_618_d4ffd631-0ea2-432e-ba0f-bd3d6297b2a0_1622_dldesign_0_cycle1_af2pred (protein)
chain: SKEEREKIYKEALKNLEKMGTLLLDLAAQGSAADVAAAKAAIEEAKKLIEEAKKANPEEAKKLAKEAHDILSKALAAVSKSVIA
B4: design_618_d4ffd631-0ea2-432e-ba0f-bd3d6297b2a0_2461_dldesign_0_cycle1_af2pred (protein)
chain: STAFFQEATKLIEEAGEVANRVPEVAPLANKAITAASKAMLAAAQGNEAAAKAYFDEAKKLLEEAKKKAKELLE
B5: design_618_d4ffd631-0ea2-432e-ba0f-bd3d6297b2a0_1628_dldesign_0_cycle1_af2pred (protein)
chain: AAQAQADQITKAAAEAAIKSAKAMVDINLESARKLAEVAADLGKAAPATAAEIKAAAKAVIEEADKKEAEKA
B6: design_619_5728adc2-0aea-404f-92dd-a4575c53f550_252_dldesign_0_cycle1_af2pred (protein)
chain: AAKEIAKQAQEAGKAAIAAAEALGKAKDPEEAKQMQEIAKALQQNAQAAAKAGDAKVAQAALNALRGLLRNAEAALAAAK
B7: design_618_d4ffd631-0ea2-432e-ba0f-bd3d6297b2a0_2235_dldesign_0_cycle1_af2pred (protein)
chain: EEDEKILESAKKMKEVAKDLAEYAKTSTAEVAKIAANSAEALARILKETAKESKKKEEIEKLAKEAEEYAKEAKETAKKK
B8: design_619_5728adc2-0aea-404f-92dd-a4575c53f550_149_dldesign_0_cycle1_af2pred (protein)
chain: SPAQEAARAEADRAAEAIAAFAKQIAAAASPELAKEVLAAAEKAAAALAAAKELPAEEARAATDAVWAAANRAAAAAMRQVLAQTT
B9: design_618_d4ffd631-0ea2-432e-ba0f-bd3d6297b2a0_1320_dldesign_0_cycle1_af2pred (protein)
chain: AAAEAAAAAVRAATAAGVARVEALAAAAGDAEVAALARAEAARIREVGAVLEEIARATGPFGGEVGLKSVATVTANAEARIAEAA
B10: design_618_d4ffd631-0ea2-432e-ba0f-bd3d6297b2a0_1624_dldesign_0_cycle1_af2pred (protein)
chain: MKAEVEALREQVSKAVNAATKAGSAAALKDGLASSQKLSEVMEEVGELVKKGNEATKKGEYEEALKYYQKAIEIATDAKAYFEKVAAA
B11: design_618_d4ffd631-0ea2-432e-ba0f-bd3d6297b2a0_719_dldesign_0_cycle1_af2pred (protein)
chain: AAALAEVQEKALEAAKKASELAREARKAGDEEKAKKFEELMNTLMSAAGAAAQDLEAAKEKIDKAIKEIEELAKN
B12: design_619_5728adc2-0aea-404f-92dd-a4575c53f550_189_dldesign_0_cycle1_af2pred (protein)
chain: DPATVRGLAAMAALALQAGVTGGPEVGAANLRNVAKLAAARGTPEAAEIAKKAEEAAKEADNPEKVKEYQAYFEEIAKA
B13: design_618_d4ffd631-0ea2-432e-ba0f-bd3d6297b2a0_2000_dldesign_0_cycle1_af2pred (protein)
chain: RAAAVEAALAYARAVAETDASLEAARAAFERAKALLPEAPEAAGTLAGAALVAGSNPALGERLFAAGAARAA
B14: design_618_d4ffd631-0ea2-432e-ba0f-bd3d6297b2a0_848_dldesign_0_cycle1_af2pred (protein)
chain: MERAISLGKAAAVAGIAGSTAALKNIVKTIAKLSPEEAKKAAEVAAKEIIKAPNAKEMLKAAADAAKEVGTESGKAAAEVFEKAAKKA
B15: design_618_d4ffd631-0ea2-432e-ba0f-bd3d6297b2a0_955_dldesign_0_cycle1_af2pred (protein)
chain: AAASEIMAKFAAGVAKNVAAVLKEDPEKGIEVGKKLAEIILAADPQAGAKLAQAFAEYVKKYAPLIPADKKAAAEAYFNALAEKGA
B16: design_618_d4ffd631-0ea2-432e-ba0f-bd3d6297b2a0_687_dldesign_0_cycle1_af2pred (protein)
chain: AAAQQLAVQSATAFARQAIAAAQAALELAKADPSAKEEIERLLNQARASLQNALLVGQSSPEAAAIAQEAQATVEKLAAETAKAAAA
B17: design_618_d4ffd631-0ea2-432e-ba0f-bd3d6297b2a0_941_dldesign_0_cycle1_af2pred (protein)
chain: SEEVKKALEEVEKLLDEAIKAAKAGDIGTAAVLLAKAAAIADKAHPEAGAVIRQGLAEAIAAAADPEKAAKVIEEAREKVKKILEA
B18: design_618_d4ffd631-0ea2-432e-ba0f-bd3d6297b2a0_1745_dldesign_0_cycle1_af2pred (protein)
chain: SAARLAEQRARAAELRERAEEALKRAEQVEKKNPAAGAAVRALVRQALRQVELGLADPENAERYLDSARRNLEVAQGIIDATL
B19: design_618_d4ffd631-0ea2-432e-ba0f-bd3d6297b2a0_2266_dldesign_0_cycle1_af2pred (protein)
chain: SADVELGKEKGKELAEKIKEAAKKGLKAGDPEAAGKEMNKIVQEAIKFAATLSPEAASVLLSIVIETAKEESAKLKAA
B20: design_618_d4ffd631-0ea2-432e-ba0f-bd3d6297b2a0_2243_dldesign_0_cycle1_af2pred (protein)
chain: AAAAATALAKATAEALVRSAERGNAETARKLAEVAKGLAEGEAAAGDEEAAKAAAEAAKKIEAIAKEKAA
B21: design_618_d4ffd631-0ea2-432e-ba0f-bd3d6297b2a0_1274_dldesign_0_cycle1_af2pred (protein)
chain: MSPEEAKAQAEELAKQAKENKAKALATVADPAKAGEHIVQIAKNAAALQRIAAEVPEVAAYAKAKAREASKYLAEASTAAAAA
B22: design_618_d4ffd631-0ea2-432e-ba0f-bd3d6297b2a0_2173_dldesign_0_cycle1_af2pred (protein)
chain: SSAKEKAKKLAEEAKKIADKAIAQAKALAADKGAANAVLLDAIKELSELAKKAYALDPAYADKINAYAQELVKQMAAIAG
B23: design_618_d4ffd631-0ea2-432e-ba0f-bd3d6297b2a0_2309_dldesign_0_cycle1_af2pred (protein)
chain: AGLEIANKALQLAAEATAALKAAAKGTAAEVEALAKKYLDEAKKLKEQATTPQAKAAANIAISAVTTAKKAALAAVA
B24: design_618_d4ffd631-0ea2-432e-ba0f-bd3d6297b2a0_931_dldesign_0_cycle1_af2pred (protein)
chain: AAAAEAALARAVAVLGRAFQQAVASPDLAEADALLDAGLAEALAITAADPEAAAAVRRLAAQMRAKVRELVS
B25: design_618_d4ffd631-0ea2-432e-ba0f-bd3d6297b2a0_1565_dldesign_0_cycle1_af2pred (protein)
chain: MEEELKKIEEVKELGKKIGEELAKKILEYAKENASLPIEEILRKMVEMTREAVEKIYKLIPSELAEIGARIVWGAGSQAMIQGVRLIG
B26: design_618_d4ffd631-0ea2-432e-ba0f-bd3d6297b2a0_472_dldesign_0_cycle1_af2pred (protein)
chain: MNEAQRIAAARGAARVAAAAAEKDPALGKAILAGAAATFADSPAALKALAATAREEAEKASPEAGAALKAAAAEVEAAAA
B27: design_618_d4ffd631-0ea2-432e-ba0f-bd3d6297b2a0_1130_dldesign_0_cycle1_af2pred (protein)
chain: AEAVAKAALTSAKNLAEMAIRLAESGEKLEEAKKALEVAKAMAEQAEKLNPKYGKEAKAAVEKAEKKLKEAE
B28: design_618_d4ffd631-0ea2-432e-ba0f-bd3d6297b2a0_1447_dldesign_0_cycle1_af2pred (protein)
chain: MQGHIDRLNRGAEAALAAAESGEITEEQARIIRNGAMIAYDAAEAYEKTTRAAELLQTTPEGREEGGKILRELAEKMLARAKELL
B29: design_618_d4ffd631-0ea2-432e-ba0f-bd3d6297b2a0_2021_dldesign_0_cycle1_af2pred (protein)
chain: AALAAQGRAIARTMRIAVLNAATAAEAAAIADTFGTTLLNLADLASPEEQRAIVEATRAEAEEVAAENPEAGAAVAATAERLRAHVEA
B30: design_618_d4ffd631-0ea2-432e-ba0f-bd3d6297b2a0_2296_dldesign_0_cycle1_af2pred (protein)
chain: DKYATEAKKYAEEAEKLAKEAKKEAKKVGEAAKELAKQAEAAAKTAKIAAEGAEAATDPAARALALKVAEQAYKQAKKLLKEIKKL
B31: design_619_5728adc2-0aea-404f-92dd-a4575c53f550_130_dldesign_0_cycle1_af2pred (protein)
chain: DELFARLEELARALVEEAAKRSPELADIILESYEEGKKIAEELGFGPVTAIAIAAALALRRDPEAGALLRQVFVEVARAAIEAQ
B32: design_618_d4ffd631-0ea2-432e-ba0f-bd3d6297b2a0_800_dldesign_0_cycle1_af2pred (protein)
chain: MSEAAKEVAELAEYVSKQAKEAGNEEAAKLAKEGAELAKEGAKDPSTAGEKIAEALKLYIQASQQLVAYQQA
B33: design_618_d4ffd631-0ea2-432e-ba0f-bd3d6297b2a0_1177_dldesign_0_cycle1_af2pred (protein)
chain: AQATLASAQALTNAAETALKTSPEYAPLALQLAQQGIELAKQAAKEGAKEDPATAKEAKEVQKKAEEVAKQAQKILA
B34: design_618_d4ffd631-0ea2-432e-ba0f-bd3d6297b2a0_776_dldesign_0_cycle1_af2pred (protein)
chain: GAEEELKKAEEMGEIAESIAKQAAKASGSKEAKELLKKAKELVKKAKENAKDKEKIKELLKELSRLAGQAAKQLIAALK
B35: design_618_d4ffd631-0ea2-432e-ba0f-bd3d6297b2a0_2465_dldesign_0_cycle1_af2pred (protein)
chain: AAAAQAAAILAAAQQGINDTTALLEKYKDVATPETVALFNKALAYFSKAAALALRGTQPAEAAAALAKGQEEAKKGEELLKKEVE
B36: design_619_5728adc2-0aea-404f-92dd-a4575c53f550_74_dldesign_0_cycle1_af2pred (protein)
chain: DLDAVIATGMLALGKANAALAAARAGTATAAELEAAAAEAEAAAALAAALAAQSSTMAWLAAQLKKAAAELRAAAAKLKA
B37: design_619_5728adc2-0aea-404f-92dd-a4575c53f550_103_dldesign_0_cycle1_af2pred (protein)
chain: SEAERYAEAAKKLAQVAKDIAAAFPANPELKKEAEKAKKYAEKAEKLVKEGGSAEEVLKEYEKARAALARATKLAIAA
B38: design_618_d4ffd631-0ea2-432e-ba0f-bd3d6297b2a0_729_dldesign_0_cycle1_af2pred (protein)
chain: AKEEVVEQAKQVAEAALALAKQVSPEWEKKAKEALELVEKAKEGNLEEAQKVAGEVMRIAAEVLAAYTAKQA

target: CD276, Q5ZPR3
Sequence (Q5ZPR3 whole entry): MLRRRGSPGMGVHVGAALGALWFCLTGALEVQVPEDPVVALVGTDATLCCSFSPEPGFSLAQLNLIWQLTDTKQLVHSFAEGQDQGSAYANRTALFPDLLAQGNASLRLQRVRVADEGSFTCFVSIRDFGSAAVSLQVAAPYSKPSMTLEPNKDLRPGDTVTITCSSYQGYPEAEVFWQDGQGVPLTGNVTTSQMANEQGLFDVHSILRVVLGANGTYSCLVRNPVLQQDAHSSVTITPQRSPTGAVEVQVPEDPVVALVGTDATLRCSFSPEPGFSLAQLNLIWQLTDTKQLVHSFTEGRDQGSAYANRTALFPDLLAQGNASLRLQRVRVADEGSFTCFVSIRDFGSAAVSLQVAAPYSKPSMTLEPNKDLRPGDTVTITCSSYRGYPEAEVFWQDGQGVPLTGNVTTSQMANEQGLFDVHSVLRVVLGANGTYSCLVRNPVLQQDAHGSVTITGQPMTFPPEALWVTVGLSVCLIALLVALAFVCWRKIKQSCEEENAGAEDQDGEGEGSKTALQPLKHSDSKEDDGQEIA

Binding in a display sort, inactive:
B1 not found
B2 not found
B3 not found
B4 not found
B5 not found
B6 not found
B7 not found
B8 not found
B9 not found
B10 not found
B11 not found
B12 not found
B13 not found
B14 not found
B15 not found
B16 not found
B17 not found
B18 not found
B19 not found
B20 not found
B21 not found
B22 not found
B23 not found
B24 not found
B25 not found
B26 not found
B27 not found
B28 not found
B29 not found
B30 not found
B31 not found
B32 not found
B33 not found
B34 not found
B35 not found
B36 not found
B37 not found
B38 not found
